Consider 27 compounds from PubChem BioAssay (Tox21).

Molecules are shown by their SMILES. Values without a mark were called inactive. Inconclusive results are not listed. The source made the active and inactive calls. Unless noted, calls follow the shape of the full dose curve.

A short description of assay [1]: qHTS assay to identify small molecule antagonists of the sonic hedgehog signaling (Shh) pathway (AID 1259369). Also: nearly all actives have a fitted effect of over 45% in size. Also: potency is read from the fitted curve at half-maximal effect. Summed up: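 Stable Gli1-Luc reporter NIH/3T3 clone; quantitative HTS in stimulated mode with conditioned medium. Luminescence measured after 24hr compound treatment at 37 C.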
Assay [2] is described as follows: qHTS assay to identify small molecule agonists of the androgen receptor (AR) signaling pathway in the presence of an antagonist - cell viability counter screen (AID 1259379; active = well fitted curve in the direction sought with a large enough effect in the repeat runs; an effect the other way counts as inactive or inconclusive; also: nearly all actives have a fitted effect of over 25% in size; also: potency is read from the fitted curve at half-maximal effect). Summed up: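 Nilutamide-containing (3.0uM final) MDA-kb2 cultures, 3,000 cells/well, were treated with compounds across 15 concentrations. After 16 hr at 37C with no CO2, cell viability was determined by CellTiter-Fluor fluorescence in the luciferase assay wells.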

Assay [3] can be described thus: qHTS assay to identify small molecule agonists of the estrogen receptor beta (ER-beta) signaling pathway - cell viability counter screen (AID 1259380; active = well fitted curve in the direction sought with a large enough effect in the repeat runs; an effect the other way counts as inactive or inconclusive; also: nearly all actives have a fitted effect of over 30% in size; also: potency is read from the fitted curve at half-maximal effect). The essentials: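 Steps: plate ER-beta-UAS-bla HEK293T cells, rest 6 hr; add compounds in DMSO; incubate 16 hr at 37C, 5% CO2; add FRET substrate 2 hr; add CellTiter-Glo, wait 30 min at room temperature; read luminescence.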
In general terms: qHTS replaces the single test concentration by a dilution series.

The nature of assay [4]: qHTS assay to identify small molecule antagonists of the estrogen receptor beta (ER-beta) signaling pathway - cell viability counter screen (AID 1259382; active = well fitted curve in the direction sought with a large enough effect in the repeat runs; an effect the other way counts as inactive or inconclusive; also: nearly all actives have a fitted effect of over 55% in size; also: potency is read from the fitted curve at half-maximal effect). Summed up: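 Viability is scored by CellTiter-Glo luminescence (30 min, room temperature) in ER-beta-UAS-bla HEK293T wells already read for reporter fluorescence. Compound exposure lasts 16 hr at 37C alongside 1nM 17-beta-estradiol in charcoal-stripped serum medium.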

In assay [5] the target is Estrogen receptor (Homo sapiens) (UniProt P03372). As to the kind of experiment: qHTS assay to identify small molecule agonists of the estrogen receptor alpha (ER-alpha) signaling pathway in the presence of an antagonist (AID 1259383). Also: top concentration of the series differs between compounds; nearly all actives have a fitted effect of over 15% in size. Summed up:
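Readout was ERE-driven luciferase luminescence in VM7Luc4E2 cells, which express full-length ER-alpha endogenously. Compounds were tested at 15 concentrations for 22hr alongside 10.0nM ICI-182,780 (final concentration).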

A short description of assay [6]: qHTS assay to identify small molecule agonists or antagonists of the thyroid stimulating hormone receptor (TSHR) signaling pathway - wild type cell line counter screen (AID 1259384). The essentials: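 Counter screen in untransfected Hek293: compounds (15-point titration, triplicate) plus phosphodiesterase inhibitor Ro20-1724 added after 18 h plating; 30 min RT. Intracellular cAMP via competitive d2/cryptate immunoassay, 1 h incubation.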

Assay [7] addresses Androgen receptor (Homo sapiens) (UniProt P10275). As to the kind of experiment: qHTS assay to identify small molecule agonists of the androgen receptor (AR) signaling pathway in the presence of an antagonist (AID 1259381). Also: nearly all actives have a fitted effect of over 15% in size. The essentials: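 Reporter-gene luminescence from MDA-kb2 cells exposed 16hr at 37C (0% CO2) to 15-point compound titrations with 3.0uM final nilutamide as AR antagonist.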

Assay [8] has as its target Thyrotropin receptor (Homo sapiens) (UniProt P16473). Briefly: qHTS assay to identify small molecule antagonists of the thyroid stimulating hormone receptor (TSHR) signaling pathway (AID 1259385). Also: nearly all actives have a fitted effect of over 20% in size. Also: potency is read from the fitted curve at half-maximal effect. Summed up: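 Antagonist mode: compound-treated TSHR-expressing HEK293 cells were stimulated with 1.5 ng/mL TSH (final) in presence of Ro20-1724 for 30 min at RT. HTRF cAMP detection after 1 h; each compound tested at 15 concentrations, triplicate.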

Assay [9] has as its target Estrogen receptor beta (Homo sapiens) (UniProt Q92731). Briefly: qHTS assay to identify small molecule antagonists of the estrogen receptor beta (ER-beta) signaling pathway (AID 1259378; active = well fitted inhibition curve with a large enough effect in the signal ratio in the repeat runs, not every such curve was filed as active; the % refers to the signal ratio). The essentials:
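Antagonist mode: compounds added to beta-lactamase reporter HEK293T ER-beta-UAS cells stimulated with E2 (1nM final), 16 hr at 37C. LiveBLAzer B/G FRET substrate, 2 hours room temperature, fluorescence read-out.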

Sequence of Estrogen receptor (Homo sapiens) (P03372 whole entry, looked up): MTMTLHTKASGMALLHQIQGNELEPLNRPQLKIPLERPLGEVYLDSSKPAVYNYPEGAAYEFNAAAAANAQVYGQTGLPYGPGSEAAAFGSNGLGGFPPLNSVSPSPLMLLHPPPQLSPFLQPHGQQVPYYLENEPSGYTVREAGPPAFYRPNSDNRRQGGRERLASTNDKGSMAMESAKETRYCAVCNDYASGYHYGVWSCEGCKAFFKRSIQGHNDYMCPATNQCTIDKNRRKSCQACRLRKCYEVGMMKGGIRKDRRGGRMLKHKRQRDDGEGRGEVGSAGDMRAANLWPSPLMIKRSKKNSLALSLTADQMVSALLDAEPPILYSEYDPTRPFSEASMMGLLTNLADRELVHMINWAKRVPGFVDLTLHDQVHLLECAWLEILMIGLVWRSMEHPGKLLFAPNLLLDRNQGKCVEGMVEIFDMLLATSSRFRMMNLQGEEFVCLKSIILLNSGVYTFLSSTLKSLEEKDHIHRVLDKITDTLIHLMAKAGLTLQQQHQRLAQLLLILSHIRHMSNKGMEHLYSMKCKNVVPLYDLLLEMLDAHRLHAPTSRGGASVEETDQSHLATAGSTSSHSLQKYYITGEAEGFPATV
Sequence of Thyrotropin receptor (Homo sapiens) (P16473 whole entry, looked up): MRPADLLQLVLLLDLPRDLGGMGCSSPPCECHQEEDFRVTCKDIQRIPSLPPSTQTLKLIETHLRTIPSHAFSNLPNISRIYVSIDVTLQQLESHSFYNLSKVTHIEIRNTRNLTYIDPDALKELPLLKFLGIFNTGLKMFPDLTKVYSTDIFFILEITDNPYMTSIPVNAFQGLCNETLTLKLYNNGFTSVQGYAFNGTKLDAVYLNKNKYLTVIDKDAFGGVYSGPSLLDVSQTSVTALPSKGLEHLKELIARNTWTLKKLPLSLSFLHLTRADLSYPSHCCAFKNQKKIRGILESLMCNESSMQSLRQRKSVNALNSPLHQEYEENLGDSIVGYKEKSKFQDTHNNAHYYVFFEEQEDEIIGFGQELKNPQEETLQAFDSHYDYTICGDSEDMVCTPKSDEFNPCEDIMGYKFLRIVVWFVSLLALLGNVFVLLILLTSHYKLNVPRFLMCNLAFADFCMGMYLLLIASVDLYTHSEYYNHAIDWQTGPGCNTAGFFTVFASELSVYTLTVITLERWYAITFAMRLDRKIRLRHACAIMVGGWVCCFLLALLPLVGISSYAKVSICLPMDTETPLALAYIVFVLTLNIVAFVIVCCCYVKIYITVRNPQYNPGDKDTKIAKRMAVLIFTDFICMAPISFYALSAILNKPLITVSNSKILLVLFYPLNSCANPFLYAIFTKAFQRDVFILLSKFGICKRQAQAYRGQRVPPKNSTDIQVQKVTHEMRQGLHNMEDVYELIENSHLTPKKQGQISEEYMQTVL
Sequence of Androgen receptor (Homo sapiens) (P10275 whole entry, looked up): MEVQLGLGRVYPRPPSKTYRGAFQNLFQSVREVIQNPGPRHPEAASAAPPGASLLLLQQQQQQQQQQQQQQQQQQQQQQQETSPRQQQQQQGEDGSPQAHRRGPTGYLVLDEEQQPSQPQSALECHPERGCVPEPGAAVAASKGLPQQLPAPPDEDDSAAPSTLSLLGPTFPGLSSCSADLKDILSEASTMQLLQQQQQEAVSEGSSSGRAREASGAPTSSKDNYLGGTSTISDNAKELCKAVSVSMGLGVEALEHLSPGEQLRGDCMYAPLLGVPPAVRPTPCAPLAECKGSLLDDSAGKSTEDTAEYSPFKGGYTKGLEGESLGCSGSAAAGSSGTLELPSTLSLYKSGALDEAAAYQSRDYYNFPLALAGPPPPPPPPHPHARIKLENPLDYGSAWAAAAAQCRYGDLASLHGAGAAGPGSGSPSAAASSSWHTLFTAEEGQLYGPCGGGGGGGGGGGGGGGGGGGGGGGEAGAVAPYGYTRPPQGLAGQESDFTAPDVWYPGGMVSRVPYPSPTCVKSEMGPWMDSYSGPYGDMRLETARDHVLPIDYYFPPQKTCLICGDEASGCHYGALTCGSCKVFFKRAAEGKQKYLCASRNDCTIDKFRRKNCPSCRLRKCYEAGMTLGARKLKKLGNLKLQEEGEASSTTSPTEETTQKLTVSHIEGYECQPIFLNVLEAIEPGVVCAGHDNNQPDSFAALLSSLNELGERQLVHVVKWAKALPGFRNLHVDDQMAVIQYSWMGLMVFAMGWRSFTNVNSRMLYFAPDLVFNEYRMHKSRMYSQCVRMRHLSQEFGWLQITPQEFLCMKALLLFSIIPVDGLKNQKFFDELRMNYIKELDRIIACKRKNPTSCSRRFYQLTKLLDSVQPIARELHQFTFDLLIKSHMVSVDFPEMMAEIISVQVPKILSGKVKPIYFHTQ
Sequence of Estrogen receptor beta (Homo sapiens) (Q92731 whole entry, looked up): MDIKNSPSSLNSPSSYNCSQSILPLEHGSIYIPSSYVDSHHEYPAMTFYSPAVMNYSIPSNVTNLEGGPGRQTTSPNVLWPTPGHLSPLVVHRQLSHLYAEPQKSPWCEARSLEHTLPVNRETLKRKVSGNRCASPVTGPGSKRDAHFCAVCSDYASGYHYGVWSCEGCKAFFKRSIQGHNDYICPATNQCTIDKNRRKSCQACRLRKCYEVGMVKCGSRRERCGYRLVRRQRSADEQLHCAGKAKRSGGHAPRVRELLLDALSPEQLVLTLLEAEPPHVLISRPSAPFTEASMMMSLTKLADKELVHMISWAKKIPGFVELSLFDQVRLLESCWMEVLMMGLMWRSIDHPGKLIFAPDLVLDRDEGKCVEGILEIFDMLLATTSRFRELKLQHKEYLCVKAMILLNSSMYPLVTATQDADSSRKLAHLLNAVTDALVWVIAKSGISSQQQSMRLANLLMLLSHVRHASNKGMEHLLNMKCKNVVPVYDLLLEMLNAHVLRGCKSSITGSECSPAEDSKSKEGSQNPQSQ

Take `CC1(C)S[C@@H]2[C@H](NC(=O)C(c3ccccc3)S(=O)(=O)O)C(=O)N2[C@H]1C(=O)O` (some centres undefined): the Potency result in [1], in assay [2], in assay [3], in assay [4] and in [5] was “inactive” in each case. In assay [6], the outcome was inactive.
As for `C=C(C)[C@@H]1CCC2=CCC[C@@H](C)[C@]2(C)C1`, the Potency in assay [1] was 24.3 µM (active). Besides, the Potency entry in [2], in assay [3], in assay [7], in [4], in assay [5] and in [8] was “inactive” throughout. For the same compound, in assay [6], the compound was classed as inactive.
Regarding `COc1cc(Nc2c(C#N)cnc3cc(OCCCN4CCN(C)CC4)c(OC)cc23)c(Cl)cc1Cl`, the Potency in assay [1] is 13.3 µM (active); in assay [2] it was 29.8 µM (active); in [3] it was 33.5 µM (active); in [8], 13.3 µM (active). Moreover, the Potency entry in assay [4] was “inactive”. The call in assay [6] was inactive.
Regarding `CC(CO)CO`, the Potency result in [1], in assay [2], in assay [3], in [4], in assay [5] and in [8] was “inactive” each time. Also, the compound was classed as inactive in assay [6].
Consider `CC(C)c1nc(CN(C)C(=O)N[C@H](C(=O)N[C@@H](Cc2ccccc2)C[C@H](O)[C@H](Cc2ccccc2)NC(=O)OCc2cncs2)C(C)C)cs1`, for which the Potency result in assay [1], in assay [2] and in assay [5] was “inactive” in each case. Besides, the figures for the Potency in [3] and in assay [4] were 15 µM (active) and 21.1 µM (active), respectively. The compound was called inactive in assay [6].
`O=C1c2ccccc2C(=O)C1c1nc2ccccc2c(Br)c1O`: the Potency result in assay [1], in assay [9], in [3] and in assay [4] was “inactive” throughout. Besides, the outcome in assay [6] was inactive.
Consider `O=C1c2ccccc2C(=O)c2c(O)c(O)cc(O)c21`, for which the Potency result in assay [1], in assay [3], in [7], in assay [4], in assay [5] and in [8] was “inactive” each time. The Potency in assay [2] was 30.6 µM (active). Further, the compound was called inactive in assay [6].
`CC(C)COCC(CN(Cc1ccccc1)c1ccccc1)N1CCCC1` (centres undefined): the Potency was 26.6 µM (active) in assay [1], 26.6 µM (active) in assay [2], 29.8 µM (active) in [3] and 21.1 µM (active) in assay [4]. In addition, the Potency result in assay [5] is “inactive”.
On to `NC1[C@H]2CN(c3nc4c(cc3F)c(=O)c(C(=O)O)cn4-c3ccc(F)cc3F)C[C@@H]12` (some centres undefined), for which the Potency in assay [1] is 29.8 µM (active). The Potency entry in assay [2], in [3], in assay [7], in assay [4], in assay [5] and in [8] was “inactive” throughout. Moreover, the result in assay [6] was inactive.
Consider `C(=C\c1ccccc1)/c1ccccc1`, for which the Potency entry in assay [1], in assay [2], in assay [3], in assay [4], in assay [5] and in assay [8] was “inactive” throughout. Also, the result in [6] was inactive.
With `C[C@H]1c2cccc(O)c2C(O)=C2C(=O)[C@]3(O)C(O)=C(C(N)=O)C(=O)[C@@H](N(C)C)[C@@H]3[C@@H](O)[C@@H]21`, the Potency entry in assay [1], in assay [2], in assay [3], in assay [7], in assay [4] and in assay [5] was “inactive” each time.
On to `CN1C(=O)N(c2ccccc2Br)Cc2cnc(Nc3ccc4c(c3)OCC(CO)O4)nc21` (centres undefined), for which the Potency was 6.86 µM (active) in assay [1], 61.1 µM (active) in assay [2], 34.4 µM (active) in assay [3] and 38.6 µM (active) in assay [4]. Further, the Potency result in [5] and in assay [8] was “inactive” throughout. In addition, the result in assay [6] was inactive.
As for `CCC(C)COC(C)=O` (centres undefined), the Potency entry in assay [1], in assay [2], in assay [3], in [4] and in assay [5] was “inactive” in each case. Besides, the outcome in [6] was inactive.
`O=C(/C=C/c1ccc(O)c(O)c1)O[C@@H]1C[C@@](OC(=O)/C=C/c2ccc(O)c(O)c2)(C(=O)O)C[C@@H](O)[C@@H]1O`: the Potency result in assay [1], in [2], in assay [3], in assay [4], in assay [5] and in [8] was “inactive” each time. In assay [6], the compound was classed as inactive.
In the case of `N#CCCN(CCO)CCO`, the Potency entry in [1], in [2], in assay [3], in [4], in [5] and in [8] was “inactive” throughout. Besides, the compound was called inactive in assay [6].
`C[C@@]12CCC[C@H]1[C@@H]1CC[C@H]3C[C@@H](O)CC[C@]3(C)[C@H]1CC2`: the Potency in [1] is 23.7 µM (active). Moreover, the Potency result in [2], in assay [3], in assay [4] and in [8] was “inactive” each time. Moreover, in assay [6], the outcome was inactive.
Regarding `CCCCCCCCCCCCCCN(CCO)CCO`, the Potency in [1] is 19.3 µM (active); in assay [2] it was 61.1 µM (active); in assay [3] it was 54.5 µM (active); in assay [4], 48.6 µM (active).
As to `CNC(=O)c1cnn(-c2nc(N)c3ncn([C@@H]4O[C@H](CO)[C@@H](O)[C@H]4O)c3n2)c1`, the Potency entry in [1], in assay [2], in assay [3], in assay [4], in assay [5] and in assay [8] was “inactive” in each case. Further, the result in assay [6] was inactive.
With `CCOC(C)=O`, the Potency result in assay [1], in assay [2], in assay [3], in [4] and in assay [5] was “inactive” each time. For the same compound, the compound was called inactive in assay [6].
`N#CCc1ccc(Cl)cc1Cl`: the Potency result in assay [1], in [2], in assay [3], in assay [4], in assay [5] and in [8] was “inactive” in each case. In addition, the call in assay [6] was inactive.
For `Nc1ccc(N=Nc2ccccc2)c(N)c1`, the Potency result in assay [1] and in assay [5] was “inactive” throughout. The Potency in [2] and in assay [3] was 26.7 µM (active) in each case.
Turning to `CCOC(=O)[C@H](CCc1ccccc1)N[C@@H](C)C(=O)N(CC(=O)O)C1Cc2ccccc2C1`, the Potency entry in assay [1], in assay [2] and in [5] was “inactive” each time. Besides, the Potency was 6.68 µM (active) in assay [3] and 11.9 µM (active) in assay [4].
Take `Oc1cccc(Nc2ccccc2)c1`: the Potency result in assay [1], in assay [2], in assay [3], in assay [4] and in assay [8] was “inactive” each time. Besides, the compound was called inactive in assay [6].
With `CCOC(=O)c1ccc(O)c(O)c1`, the Potency in assay [1] was 29.8 µM (active). Moreover, the Potency result in [2], in [3], in assay [4] and in [5] was “inactive” in each case. In assay [6], the compound was classed as inactive.
Regarding `CCOC(=O)c1ccc(OCCN2C[C@H](O)[C@@H](O)[C@H](O)[C@H]2CO)cc1`, the Potency result in assay [1], in assay [2], in assay [3], in [4] and in [5] was “inactive” each time. The result in assay [6] was inactive.
On to `CCOc1ccccc1O[C@H](c1ccccc1)[C@H]1CNCCO1`, for which the Potency result in assay [1], in assay [2], in [3], in assay [4], in [5] and in assay [8] was “inactive” in each case. In addition, the call in assay [6] was inactive.
Consider `NC(=O)c1ccncc1`, for which the Potency result in assay [1], in assay [2], in assay [3], in assay [7] and in assay [4] was “inactive” each time. In assay [6], the call was inactive.
